PubChem BioAssay (EPA / NIEHS)
“And” between values parts separate entries of the source, which are not always exact repeats. Identical values can stand only once. More than one record can exist for a structure, and the calls need not agree. The source made the active and inactive calls. Rule for the calls: active = hit-call score of the fitted dose curve at least 0.9, where 1 is the maximum; inactive = score below 0.9.

The compounds below were run on Thyroid Hormone Responsive (THRSP), THRSP (gene 7069) (assay: LTEA_HepaRG_THRSP: Life Technologies and Expression Analysis (LTEA) Assay for Thyroid Hormone Responsive (THRSP) using HepaRG (AID 2283536)). Conditions: mRNA level, 48 h; actives raise or lower the signal.
How it was run: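 Differentiated HepaRG cells treated 48 h in serum-free induction medium with 8 half-log concentrations up to 100 uM (0.5% DMSO), duplicates. THRSP mRNA by TaqMan qRT-PCR normalised to ACTB, GAPDH, POLR2A; bidirectional fit versus DMSO.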
In the case of `CC(C)OC(=O)Nc1cccc(Cl)c1`, the outcome is reported as “inactive”.
For `COc1nn(CSP(=S)(OC)OC)c(=O)s1`, the outcome was “inactive”.
In the case of `ClC1C(Cl)C(Cl)C(Cl)C(Cl)C1Cl` (stereo unspecified), the outcome is reported as “inactive”.
In the case of `O=C(O)CCCOc1ccc(Cl)cc1Cl`, the outcome is reported as “inactive”.
For `CCC(C)(NC(=O)c1cc(Cl)c(C)c(Cl)c1)C(=O)CCl` (stereo unspecified), the AC50 was 95.3 µM (active).

The compounds below were run on Cellular tumor antigen p53 (Homo sapiens) (UniProt P04637) (assay: LTEA_HepaRG_TP53: Life Technologies and Expression Analysis (LTEA) Assay for Tumor Protein P53 (TP53) using HepaRG (AID 2283537)). Conditions: mRNA level, 48 h; actives raise or lower the signal.
Sequence of Cellular tumor antigen p53 (Homo sapiens) (P04637 whole entry, looked up): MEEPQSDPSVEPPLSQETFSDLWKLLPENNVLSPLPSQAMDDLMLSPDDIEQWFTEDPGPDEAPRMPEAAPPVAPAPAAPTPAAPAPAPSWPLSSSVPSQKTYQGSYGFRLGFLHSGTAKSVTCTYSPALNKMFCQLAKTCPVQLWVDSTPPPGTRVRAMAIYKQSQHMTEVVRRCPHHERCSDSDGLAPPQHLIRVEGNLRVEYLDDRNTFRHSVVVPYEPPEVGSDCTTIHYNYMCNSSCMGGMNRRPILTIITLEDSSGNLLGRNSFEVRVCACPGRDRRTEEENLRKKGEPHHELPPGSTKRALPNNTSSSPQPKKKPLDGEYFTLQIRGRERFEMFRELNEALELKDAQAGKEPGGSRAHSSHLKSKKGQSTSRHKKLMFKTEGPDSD
How it was run: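 HepaRG, 48 h exposure, top 100 uM, half-log 8-point, 0.5% DMSO vehicle, duplicates. Read: TP53 mRNA by TaqMan qRT-PCR, normalised to ACTB/GAPDH/POLR2A; bidirectional fit vs DMSO.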
In the case of `Oc1ccc(Cl)cc1Cc1ccccc1`, the outcome is reported as “inactive”.
In the case of `O=S(=O)(O)C(F)(F)C(F)(F)C(F)(F)C(F)(F)C(F)(F)C(F)(F)C(F)(F)C(F)(F)F`, the AC50 is reported as 50 µM (active) and 48 µM (active).
`CC(C)(C)C(O)C(Oc1ccc(Cl)cc1)n1cncn1` (stereo unspecified) was tested, and the AC50 was 0.354 µM (active) and the outcome was “inactive”.
`CNC(=O)Oc1ccccc1OC(C)C` was tested, and the outcome was “inactive”.
With `COP(=S)(OC)Oc1ccc([N+](=O)[O-])cc1` the outcome was “inactive”.
For `CNC(=O)Oc1cccc(N=CN(C)C)c1`, the outcome was “inactive”.
For `O=C(Nc1ccccc1)Nc1cnns1`, the outcome was “inactive”.
In the case of `O=C(O)COc1ccc(Cl)cc1Cl`, the outcome is reported as “inactive”.
For `CCOCN(C(=O)CCl)c1c(C)cccc1CC`, the outcome was “inactive”.
For `CC1(c2ccc(Oc3ccccc3)cc2)OC(=O)N(Nc2ccccc2)C1=O` (stereo unspecified), the AC50 was 12.9 µM (active).
`N#Cc1c(Cl)c(Cl)c(Cl)c(C#N)c1Cl` was tested, and the outcome was “inactive”.
`Oc1cc(Cl)ccc1Oc1ccc(Cl)cc1Cl` was tested, and the outcome was “inactive”.
`CC1(C)C(C=C(Cl)Cl)C1C(=O)OC(C#N)c1ccc(F)c(Oc2ccccc2)c1` (stereo unspecified) was tested, and the outcome was “inactive”.
For `CN1CSC(=S)N(C)C1`, the outcome was “inactive”.
For `CCN(CC)C(=O)SCc1ccc(Cl)cc1`, the outcome was “inactive”.
In the case of `O=C(O)C(F)(F)C(F)(F)C(F)(F)C(F)(F)C(F)(F)C(F)(F)C(F)(F)F`, the AC50 is reported as 12.3 µM (active) and the outcome is reported as “inactive”.
With `CCc1ccc(C(=O)NN(C(=O)c2cc(C)cc(C)c2)C(C)(C)C)cc1` the outcome was “inactive”.
In the case of `CC(C)OC(=O)Nc1cccc(Cl)c1`, the outcome is reported as “inactive”.
With `COc1nn(CSP(=S)(OC)OC)c(=O)s1` the outcome was “inactive”.
In the case of `ClC1C(Cl)C(Cl)C(Cl)C(Cl)C1Cl` (stereo unspecified), the outcome is reported as “inactive”.
`O=C(O)CCCOc1ccc(Cl)cc1Cl` was tested, and the outcome was “inactive”.
With `CCC(C)(NC(=O)c1cc(Cl)c(C)c(Cl)c1)C(=O)CCl` (stereo unspecified) the outcome was “inactive”.

Each compound was assayed on UDP glucuronosyltransferase (UGT1A1), UGT1A1 (gene 54658) (assay: LTEA_HepaRG_UGT1A1: Life Technologies and Expression Analysis (LTEA) Assay for UDP glucuronosyltransferase (UGT1A1) using HepaRG (AID 2283538)). Conditions: mRNA level, 48 h; actives raise or lower the signal.
How it was run: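 Differentiated human HepaRG cells in serum-free induction medium were exposed in duplicate for 48 h to eight half-log concentrations up to 100 uM in 0.5% DMSO. UGT1A1 mRNA was quantified by TaqMan qRT-PCR, normalized to ACTB, GAPDH and POLR2A, and fitted bidirectionally against DMSO.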
With `Oc1ccc(Cl)cc1Cc1ccccc1` the outcome was “inactive”.
With `O=S(=O)(O)C(F)(F)C(F)(F)C(F)(F)C(F)(F)C(F)(F)C(F)(F)C(F)(F)C(F)(F)F` the AC50 was 12.9 µM (active) and 11.5 µM (active) and 11.9 µM (active).
For `CC(C)(C)C(O)C(Oc1ccc(Cl)cc1)n1cncn1` (stereo unspecified), the AC50 was 3.12 µM (active) and 2.49 µM (active) and 3.05 µM (active).
`CNC(=O)Oc1ccccc1OC(C)C` was tested, and the AC50 was 0.633 µM (active).
In the case of `COP(=S)(OC)Oc1ccc([N+](=O)[O-])cc1`, the outcome is reported as “inactive”.
In the case of `CNC(=O)Oc1cccc(N=CN(C)C)c1`, the outcome is reported as “inactive”.
`O=C(Nc1ccccc1)Nc1cnns1` was tested, and the AC50 was 87.2 µM (active).
`O=C(O)COc1ccc(Cl)cc1Cl` was tested, and the outcome was “inactive”.
For `CCOCN(C(=O)CCl)c1c(C)cccc1CC`, the outcome was “inactive”.
`CC1(c2ccc(Oc3ccccc3)cc2)OC(=O)N(Nc2ccccc2)C1=O` (stereo unspecified) was tested, and the outcome was “inactive”.
`N#Cc1c(Cl)c(Cl)c(Cl)c(C#N)c1Cl` was tested, and the outcome was “inactive”.
For `Oc1cc(Cl)ccc1Oc1ccc(Cl)cc1Cl`, the outcome was “inactive”.
With `CC1(C)C(C=C(Cl)Cl)C1C(=O)OC(C#N)c1ccc(F)c(Oc2ccccc2)c1` (stereo unspecified) the AC50 was 10.2 µM (active).
`CN1CSC(=S)N(C)C1` was tested, and the outcome was “inactive”.
With `CCN(CC)C(=O)SCc1ccc(Cl)cc1` the outcome was “inactive”.
For `O=C(O)C(F)(F)C(F)(F)C(F)(F)C(F)(F)C(F)(F)C(F)(F)C(F)(F)F`, the AC50 was 3.11 µM (active) and 7.73 µM (active).
For `CCc1ccc(C(=O)NN(C(=O)c2cc(C)cc(C)c2)C(C)(C)C)cc1`, the AC50 was 12.3 µM (active).
`CC(C)OC(=O)Nc1cccc(Cl)c1` was tested, and the outcome was “inactive”.
In the case of `COc1nn(CSP(=S)(OC)OC)c(=O)s1`, the AC50 is reported as 15.1 µM (active).
With `ClC1C(Cl)C(Cl)C(Cl)C(Cl)C1Cl` (stereo unspecified) the AC50 was 780 nM (active) and 3.95 µM (active).
With `O=C(O)CCCOc1ccc(Cl)cc1Cl` the AC50 was 34.5 µM (active).
With `CCC(C)(NC(=O)c1cc(Cl)c(C)c(Cl)c1)C(=O)CCl` (stereo unspecified) the AC50 was 12.4 µM (active).
